Screens: PubChem, National Center for Advancing Translational Sciences (NCATS)
A selection: hits, their analogues and other compounds. The true share with any hit is near 1.2%.
PKM2 act: activators of human pyruvate kinase M2; hit rate 0.34% among 260,000; Potency, µM (titrated, usually from 57.5 µM), for inactives: at the highest dose activation, actives largely listed as activators; P14618; purified PKM2, Kinase-Glo ATP luminescence, activation; response scale: 0% is enzyme alone, no compound; further: potency means the concentration at half of the fitted maximal effect; nearly all actives have a fitted effect of over 55% in size
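Purified hPK-M2 (>95%) run at intermediate activity with 0.1 mM ADP and 0.5 mM PEP in 50 mM imidazole pH 7.2, KCl, MgCl2; 1 h room temperature. ATP formed read by Kinase-Glo luminescence; normalized to uninhibited and no-enzyme controls.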
TrxR1 inh: blocks rat thioredoxin reductase 1; AID 588453; Potency, µM (series often up to 114 µM), without a hit: top-dose activity change, negative = inhibition, most hits filed as inhibitors; recombinant rTrxR1, NADPH fluorescence consumption, selenite substrate; hit rate 1% among 390,000; further: potency means the concentration at half of the fitted maximal effect; nearly all actives have a fitted effect of over 65% in size
Target sequence (O89049 whole entry, looked up): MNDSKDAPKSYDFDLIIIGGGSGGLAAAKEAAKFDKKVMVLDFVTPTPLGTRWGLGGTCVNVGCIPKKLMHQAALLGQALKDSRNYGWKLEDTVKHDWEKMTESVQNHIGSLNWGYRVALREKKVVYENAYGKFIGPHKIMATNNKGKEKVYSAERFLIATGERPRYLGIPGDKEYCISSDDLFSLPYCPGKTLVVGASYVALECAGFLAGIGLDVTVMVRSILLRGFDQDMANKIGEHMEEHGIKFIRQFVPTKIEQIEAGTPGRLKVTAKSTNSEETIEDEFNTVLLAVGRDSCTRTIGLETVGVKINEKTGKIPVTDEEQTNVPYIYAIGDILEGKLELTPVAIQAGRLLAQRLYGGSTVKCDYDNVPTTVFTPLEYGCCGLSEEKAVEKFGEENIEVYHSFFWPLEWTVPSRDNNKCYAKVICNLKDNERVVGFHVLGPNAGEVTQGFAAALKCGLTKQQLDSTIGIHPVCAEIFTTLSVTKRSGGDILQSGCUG
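Rat TrxR1 (90 nM in the dispensed reagent) was pre-reduced with 400 uM NADPH for 5 min at room temperature, then incubated with compound for 15 min. After 400 uM selenite was added, NADPH fluorescence (Ex 340/Em 450 nm) was followed for 8 min.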
TrxR1 substrate: substrates of rat thioredoxin reductase 1; O89049; Potency, µM (top dose mostly 114 µM), without a hit: at the highest dose activity change, negative = substrate turnover; hit rate 0.01% among 390,000; purified TrxR1 substrate turnover, NADPH consumption readout; further: potency means the concentration at half of the fitted maximal effect; nearly all actives have a fitted effect of over 50% in size
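Rat TrxR1, dispensed at 90 nM, was prereduced with 400 uM NADPH (final) for 5 min at ~22 deg C, then incubated with compound 15 min before 400 uM selenite. A first-read NADPH fluorescence drop versus no-compound background flagged substrates.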
GALK inhibitor: galactokinase (human) inhibition; P51570; Purified GALK, Kinase-Glo residual ATP luminescence; Potency, µM (series often up to 57.5 µM), inactives show at the top dose activity change, negative = inhibition, usual class: inhibitors; hit rate 0.007% among 270,000; AID 1868; further: potency means the concentration at half of the fitted maximal effect
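GALK at 5 nM final was combined with compound, 35 uM ATP and 100 uM galactose in HEPES pH8.0 with MgCl2 and DTT. The reaction ran one hour at room temperature before luminescent ATP detection.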
PI4K2A block: inhibitors of human PI4K2A. purified PI4K2A, ADP-Glo luminescence, 1 h; active compounds read low. hit rate 0.13% among 420,000. Q9BTU6. activity change, negative = inhibition, % at 76.9 µM; in the data active means activity change below about -50%; inconclusive means mostly about -30% to -49%;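 further: -100% = wells without enzyme as full effect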
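Compounds are screened against recombinant PI4K2A using PI as substrate and ATP, the latter dispensed at 300 microM. Reactions run one hour at ambient temperature before ADP-Glo detection; full inhibition defined by wells lacking enzyme.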
Starred values were filed as active, the others as inactive; i = inactive; ? = inconclusive; . = no result shown; [ ] = dose if it differs, or a comment. Unless noted, the call rests on the fitted dose curve; in most records, active means well fitted curve in the direction sought with a large enough effect; inconclusive means small, poorly fitted or top-dose-only effect, or another doubt; inactive means no such curve, though single readings can be large; an effect the other way counts as inactive or inconclusive. Unless noted, on the % scale 0 is the no-effect control and ±100 the full control effect.

SMILES | PKM2 act | TrxR1 inh | TrxR1 substrate | GALK inhibitor | PI4K2A block
Cc1onc(-c2ccc(Br)cc2)c1C(=O)Nc1ccc(Br)cc1F | . | 2%[57.1 µM] | -4%[57.1 µM] | . | 3
Cc1cccc(N(Cc2cc(=O)[nH]c3ccccc23)C(=O)CCl)c1 | . | 4µM* | 10% | . | 1
Cc1cc(OCC(=O)Nc2ccc(C(=O)OC3CCCCC3)cc2)ccc1Cl | . | 3% | -2% | . | -3
CC1CCCC(NC(=O)COC(=O)/C=C/c2ccco2)C1C (stereo unspecified) | . | 22µM* | -1% | . | 0
CCc1ccc(/C=C/C(=O)C2C(=O)c3ccccc3C2=O)cc1 | -7% | -21% | -20% | -2% | -9
NS(=O)(=O)c1ccc(N2CCCCS2(=O)=O)cc1 | . | . | . | . | 0
O=C(CCCc1c[nH]c2ccccc12)N1CCOCC1 | -6% | 18% | 11% | 0% | -10
O=C(NC1=C(NC2CCS(=O)(=O)C2)C(=O)c2ccccc2C1=O)c1ccccc1 (stereo unspecified) | 7% | 50µM* | 32µM* | -3% | -22
COc1cc(N(C)C)ccc1C=c1c2ccccc2n2c1cc(-c1ccccc1)[n+]2C | . | 10%[11.4 µM] | 8%[11.4 µM] | . | ?
CCOc1ccc(NC(=O)CC2C(=O)N(c3cccc(C)c3)C(=O)N2Cc2ccco2)cc1 (stereo unspecified) | . | -6% | -5% | . | -6
CCCC(=O)Nc1ccc(O)c(C(C)=O)c1 | . | . | . | . | -1
CCOC(=O)N1CCN(/[N+]([O-])=N/Oc2ccc(C(F)(F)F)cc2[N+](=O)[O-])CC1 | . | 13% | 5% | . | .
O=S(=O)(c1cccs1)N1CCN(Cc2nc3ccccc3s2)CC1 | 22µM* | 17% | 2% | -3% | 0
COc1ccc(NC(=O)c2nc(S(=O)(=O)Cc3ccc(C)cc3)ncc2Cl)cc1 | . | 2.5µM* | 6% | . | -6
CCN(CC)CCCNC(=O)/C=C/C(=O)O | -5% | 2.8µM* | 19%[57.1 µM] | 0% | -2
Cc1ccc(S(=O)(=O)N2CCN(C(=O)CCn3nc(C)c(C)c3C)CC2)cc1C | 7.9µM* | -1% | -3% | 1% | 3
COc1ccc(C(=O)CSc2ccc(-c3ccccc3)nn2)cc1 | -12% | -4% | -19% | 0% | -3
Cc1[nH]c2ccccc2c1C(c1c[nH]c2ccccc12)c1c(C)[nH]c2ccccc12 | . | ? | -7%[0.0914 µM] | . | .
FC(F)(F)c1cc(Cc2nc3ccccc3n2C(CCc2ccccc2)c2nc3ccccc3[nH]2)cc(C(F)(F)F)c1 (stereo unspecified) | . | . | . | . | -2
COc1cccc(C(=O)NC(=S)Nc2cccnc2)c1 | -15% | ? | -3% | -2% | -7
COc1cc2cc(CN(Cc3nnnn3Cc3ccco3)C3CCCCC3)c(=O)[nH]c2cc1OC | 17% | 11µM* | 24% | 1% | -6
O=C(c1ccccc1)c1cc(-c2ccccc2)on1 | -52% | 12% | 2% | 5% | -51*
N#Cc1cc(Oc2cccc3cccnc23)c(-n2nnc3ccccc32)cc1C#N | ? | 71µM* | -3% | 3% | 24
C[C@@H]1[C@@H](Sc2ccccc2)CC(=O)O[C@@H]1c1ccc(-c2ccccc2)cc1 | . | 9%[57.1 µM] | -8%[57.1 µM] | . | -63*
O=C(/C=C/c1ccccc1)CCN1CCCCC1 | . | ? | -5%[57.1 µM] | . | 11
SMILES | PKM2 act | TrxR1 inh | TrxR1 substrate | GALK inhibitor | PI4K2A block
O=C(NCCCN1CCCCC1)c1cc(Sc2ccc(Cl)cc2)nc2ccccc12 | . | 3%[57.1 µM] | -3%[57.1 µM] | . | -4
CSC1=C(C#N)C(c2ccccc2C)C(C#N)=C(N)N1 (stereo unspecified) | 0% | 50µM* | -4% | -1% | -6
COc1ccc(OCC(=O)Nc2nccs2)cc1 | -48% | 10%[57.1 µM] | 7%[57.1 µM] | 15% | ?
Oc1ccc(CN2CCCc3ccccc32)c2cccnc12 | 1% | 1.3µM* | 10% | 1% | 5
CCN(CC)c1ccc(N)cc1 | . | -3% | 9% | . | 0
CC1(C)CC(=O)C(N=Nc2ccc(-c3ccccc3)cc2)=C(O)C1 | 0% | -1% | -9% | -2% | -7
O=C1CSC(=S)N1/N=C/c1c(F)cccc1F | . | ? | 9% | -6% | -2
O=S1(=O)CCOCCN1Cc1ccccc1 | 0% | -17%[57.1 µM] | -3%[57.1 µM] | . | -1
O=C1NC(c2ccc(Br)cc2)Nc2sc3c(c21)CCC3 (stereo unspecified) | 0% | ? | 5% | -2% | -7
CCN(CC)c1ccc(/C=N/Nc2cccc(C)c2)c(O)c1 | 10% | 22µM* | -18% | 0% | -4
Cc1ccc(/C=C/C(=O)Nc2cccnc2)o1 | -22% | 32µM* | 4%[57.1 µM] | 4% | -8
CCOC(=O)c1sc2nc(C3CC3)cc(-c3ccc(OC)cc3)c2c1N | -8% | 50µM* | 150% | -1% | 9
O=C(COC(=O)CCS(=O)(=O)c1ccccc1)Nc1ccccc1 | . | 45µM* | -2% | . | 2
Cc1ccc(/C=C/C(=O)OCC(=O)N2CC(=O)Nc3ccccc32)o1 | 11% | 28µM* | -7%[57.1 µM] | -1% | -9
Cc1cc(O)c(C(C)C)cc1Cl | . | . | . | . | -1
CCN(CC)Cc1c(O)ccc2c1O/C(=C\C=C\c1ccccc1)C2=O | 3% | 71µM* | -13% | 1% | 3
O=C(c1ccc(NS(=O)(=O)c2cccs2)cc1)N1CCN(c2ccccc2Cl)CC1 | 6.3µM* | -3% | -8% | 0% | -2
COc1ccc(N2C(=O)[C@@H]3C(c4cccnc4)=NO[C@@H]3C2=O)cc1 | 2% | ? | 0% | 0% | -3
CN(C)c1ccc(C=c2c3ccccc3n3c2cc(-c2ccccc2)[n+]3C)cc1 | . | 6%[11.4 µM] | 1%[11.4 µM] | . | ?
Cc1cc(C)cc(Cn2ncc(Cl)c(Cl)c2=O)c1 | 5% | 6.3µM* | 4% | 0% | 13
Cc1c(C#N)c(NC(=O)CCl)n(Cc2cccs2)c1C | 0% | 3.5µM* | 9% | 1% | 20
Cc1cccc(N2CCN(C(=O)c3c(C)oc4nc(C)nc(N5CCCC5)c34)CC2C)c1 (stereo unspecified) | . | 9% | -4% | . | 1
Cc1ccc(-c2nn3c(C)nnc3s2)cc1NC(=O)c1ccc(-c2cccc(Cl)c2)o1 | -2% | 35µM* | -5% | 2% | -6
Cc1ccc(C2=NN(C(=O)CCl)C(c3ccco3)C2)o1 (stereo unspecified) | 18% | 22µM* | 3%[57.1 µM] | 13% | 1
Cc1cccc(NC(=O)CSc2nc(N)cc(N)n2)c1 | 3% | 8% | 7% | 0% | 4
COc1ccc(NC(=O)c2ccc(-c3ccc([N+](=O)[O-])cc3)o2)cc1 | 5% | 6% | 0% | -2% | 7
